This is a sample that favours compounds with a hit; in the whole collection about 2.8% have one here.
CF NFkB inh – cystic fibrosis NF-kB activation inhibition | actives 0.86% (n = 360,000) | KKLEB NF-kB-GFP reporter, PAF-induced, GFP fluorescence overnight | AID 588850 | inhibition, % at 5 µM;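 active = at least 50% inhibition at 5 µM, scaled per plate between neutral and stimulator controls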;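 note: PAF is a Pseudomonas aeruginosa culture filtrate used as stimulus; plate controls were PAF-stimulated DMSO wells for no effect and unstimulated DMSO wells for full effect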
KKLEB tox – CF airway cell cytotoxicity counter-screen. activity change (cytotoxicity), % at 5 µM. actives 0.36% (n = 360,000). AID 602141. KKLEB CF airway cells viability, ATPlite luminescence, overnight; active compounds read low; cells stimulated with P. aeruginosa culture filtrate;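 active = corrected activity change at or below -50% at 5 µM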
HIF-2a inh – HIF-2a inhibition | 786-0 RCC cells HIF-2a reporter, luciferase luminescence, overnight | inhibition, % at 18.8 µM | actives 0.72% (n = 360,000);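 active = inhibition of the luminescence signal of 40% or more relative to plate controls, in a single-dose primary screen at 18.75 µM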
Peg3 prom inh-1 – Peg3 promoter activity inhibition | HeLa PEG-Prom luciferase reporter, luminescence, overnight | inhibition, % at 20 µM | actives 1.7% (n = 360,000);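 active = inhibition of at least 50% at 20 µM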
MITF TRPM1 inh – inhibitors of MITF-driven TRPM1 promoter in melanoma cells; AID 488899; SK-MEL-5 TRPM1 promoter luciferase, 24 h; inhibition, % at 12.5 µM; actives 0.83% (n = 330,000);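 active = mean inhibition across replicates of 60% or more, whatever share of single replicates reaches that level; inconclusive = some that reach 60%, reason not given; inactive = mean inhibition across replicates below 60%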
Shn3 3UTR inh – reduces Shn3 3'UTR luciferase signal in osteoblasts. Clone20 osteoblast Shn3 3'UTR firefly luciferase, 24 h. inhibition, % at 12.5 µM. actives 0.52% (n = 360,000). AID 588674;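 active = mean inhibition of at least 75% with every replicate also reaching 75%; inconclusive = mean inhibition at least 75% but some replicate below; inactive = mean inhibition below 75%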;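 note: 0% = median of neutral control wells and 100% = pilot-screen positive control compound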
Peg3 prom inh-2 – Peg3 promoter inhibition confirmation | shares compounds with Peg3 prom inh-1 | HeLa PEG-Prom luciferase reporter, luminescence, overnight | inhibition, % at 20 µM | actives 84% (n = 1,300);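 active = at 20 µM dose, 40% or more inhibition averaged across four replicates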
An asterisk follows results filed as active; ? = inconclusive; . = not tested or not shown.

SMILES	CF NFkB inh	KKLEB tox	HIF-2a inh	Peg3 prom inh-1	MITF TRPM1 inh	Shn3 3UTR inh	Peg3 prom inh-2
Cc1cccc2c(N=Nc3ccc(S(=O)(=O)Nc4ccc(Cl)cc4)cc3[N+](=O)[O-])c(O)[nH]c12	-4.7	17.5	7.3	-10.7	-6.4	5.7	.
CCCCC1C(=O)N(c2ccccc2)N(c2ccc(O)cc2)C1=O (stereo not drawn)	82.5*	29.0	95.5*	101.3*	96.1*	80.0	73.6*
Cc1noc(C)c1C(=O)NC1=NCCS1	-40.2	9.6	3.8	-11.9	4.2	7.4	.
COc1cc2c(oc(=O)c3cc(C)cc(OC)c32)c2c(C3OC(C)C(O)C(C)(O)C3O)ccc(O)c12 (stereo not drawn)	22.2	9.4	57.6*	100.5*	65.1*	8.6	99.0*
Cc1cc(Br)ccc1NC(=O)CNC(=O)Cn1ncc(Cl)c(Cl)c1=O	90.8*	-51.0*	7.7	111.1*	94.3*	58.2	97.7*
COc1ccccc1OC(=O)CCN1c2ccccc2Sc2ccccc21	-6.3	-3.5	-6.8	-21.8	-7.9	-33.4	.
COc1ccc(C(=O)Oc2c(CN3CCOCC3)cc(Cl)c3cccnc23)cc1	10.0	-1.7	19.2	28.1	7.6	19.3	.
COc1cccc(N(C(=O)CS(=O)CC(=O)Nc2ccc(F)cc2)C(C(=O)NC2CCCCC2)c2cccs2)c1 (stereo not drawn)	-1.4	-10.5	12.0	59.8*	16.5	17.6	19.9
COc1ccc(C(O)(CCC(C)C)C(CN2CCOCC2)c2ccccc2)cc1 (stereo not drawn)	10.8	-3.9	10.0	59.4*	10.2	18.5	47.0*
CNc1ccc(Br)cc(C(=O)/C=C/c2cccc(OC)c2OC)c1=O	0.3	-0.6	13.3	7.0	12.6	-30.3	.
COc1ccc(CCNC(=O)Nc2cccs2)c(OC)c1	-8.4	0.6	-6.4	-5.2	-11.1	5.2	.
COc1cc(/C=C2\SC(=Nc3ccccc3OC)NC2=O)ccc1O	51.1*	-31.1	16.4	64.3*	46.2	-10.9	67.9*
CN(C)c1ccc(C=C2C=Cc3ccccc32)cc1	-9.0	-8.3	-189.8	-214.5	-35.3	-4.5	.
COc1cccc(/C=C2/Sc3ccc(C(=O)NCCCN4CCCC4)cc3NC2=O)c1	-12.4	-3.4	6.5	78.1*	54.9	-9.3	93.6*
COc1ccc(S(=O)(=O)/N=C2\C=C(Nc3ccc(O)cc3)C(=O)c3ccccc32)cc1	100.7*	-73.8*	1.2	104.2*	99.0*	96.8*	97.8*
NC(=O)CC(NC(=O)Cc1cccc2ccccc12)c1ccc(NC2CCCCC2)c([N+](=O)[O-])c1 (stereo not drawn)	11.4	-22.0	-10.5	77.7*	-0.8	2.9	13.8
COc1ccc(NC(C)=O)cc1S(=O)(=O)N1CC=C(c2ccccc2)CC1	-7.3	11.2	17.4	12.2	-5.3	-0.1	.
CCCN1CCc2c(sc(NC(=O)c3ccc(S(=O)(=O)N4CCN(C(=O)OCC)CC4)cc3)c2C(N)=O)C1	-10.8	-12.0	22.1	65.1*	51.1	15.3	57.9*
O=C(Oc1c(CN2CCOCC2)cc(Cl)c2cccnc12)c1ccccc1Cl	23.4	11.5	5.1	50.2*	75.5*	?	43.3*
Cc1cc2ccccn2c1C(=O)c1cccc([N+](=O)[O-])c1	12.8	-8.4	-2.9	8.1	11.5	16.0	.
Cc1ccc(S(=O)(=O)N2C[C@H]3n4c(=O)ccc(=O)n4C[C@H](OC(=O)NCc4ccccc4)[C@@]3(O)C2)cc1	45.0	-0.9	26.3	-10.6	.	-19.7	.
Cc1cc(/C=c2/sc3nc4ccccc4n3c2=O)c(C)n1-c1ccccn1	9.5	-54.4*	74.7*	74.7*	86.0*	90.9*	88.3*
CCCN1CCc2c(sc(NC(=O)c3ccc(S(=O)(=O)N(C)c4ccccc4)cc3)c2C(N)=O)C1	-19.5	-26.3	4.4	-1.6	-4.0	25.7	.
CCN1CCN(Cc2c(O)ccc3c2O/C(=C\c2ccccc2)C3=O)CC1	-11.8	3.4	13.9	14.4	-2.0	-20.8	.

High-throughput results from PubChem BioAssay.
